This is an account of results in PubChem BioAssay AID602245 (The Scripps Research Institute Molecular Screening Center, 2012).

The structures appear in SMILES notation. Active and inactive are the calls of the source.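 How the source made its calls: active means compound that raised the calcium level needed for half-maximal fiber tension by more than 10% versus solvent alone; inactive means the rest.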

The nature of the test: RTF inhibitors shifting pCa50 of muscle force – permeabilized porcine cardiac fibers, force transducer, powder samples, mechanism study for cardiac RTF inhibitor project, late-stage follow-up (AID 602245). The note with it: pig permeabilized cardiac fiber tension, pCa50 shift, at 10 µM; delta pCa50: measured here: shift in calcium sensitivity, stronger effect = lower value; fold change of Ca2+ KD: stronger effect = higher value; maximal force change: measured here: effect on maximal fiber force.

In the case of `NCCCCCCNS(=O)(=O)c1cccc2c(Cl)cccc12`, the delta pCa50 is -0.116, the fold change of Ca2+ KD is 1.31 (active) and the maximal force change was -4.5%.
